Test results as given in ChEMBL document CHEMBL1157539, “Thousands of chemical starting points for antimalarial lead identification” (Nature, 2010).

The molecules below were run on Plasmodium falciparum (assay: GSK_TCMDC: Inhibition of Plasmodium falciparum 3D7 in whole red blood cells, using parasite LDH activity as an index of growth. Test compounds present at 2uM).
Format: functional
CC(C)C[C@H](NC(=O)c1ccc(OCCN2CCOCC2)cc1)C(=O)N[C@H](/C=N/N(C)C(=O)c1ccccc1)CCc1ccccc1 gave an Inhibition of 91%. With O=C(C=Cc1ccc(Cl)c(Cl)c1)NC1CCN(CCc2ccccc2)CC1.O=C(O)C(F)(F)F the Inhibition was 97%. Molecule O=C(O)C[C@H](NC(=O)CCCNC(=O)c1cccc(-c2ccc(Cl)c(Cl)c2)c1)C(=O)O has an Inhibition of 91%. COc1ccccc1-c1ccc2nnc(SCC(=O)Nc3ccc4c(c3)OCCO4)n2n1 was tested, and the Inhibition was 99%. In the case of COc1ccc(NC(=O)[C@H](CC(C)C)Nc2cc(C)nc(NCc3cccc(C)c3)n2)cc1.O=C(O)C(F)(F)F, the Inhibition is reported as 100%. CC(C)CNCc1ccc(-c2ccc(CN(C(=O)NCCc3ccccc3)C3CCN(Cc4ccccc4)CC3)cc2)cc1.O=C(O)C(F)(F)F gave an Inhibition of 98%. Cl.c1ccc(Cn2nnnc2-c2cccc(Nc3ccnc4cc(-c5nccs5)ccc34)c2)cc1 gave an Inhibition of 87%. O=C(O)C(F)(F)F.c1cc(CN2CCCCC2)cc(-c2csc(-c3nc4ccccc4[nH]3)c2)c1 gave an Inhibition of 90%. NC(=O)c1cccc(CNC(=O)NC[C@H]2CN(Cc3ccc(Cl)c(Cl)c3)CCO2)c1 was tested, and the Inhibition was 98%. Molecule CCN(CC)c1ccccc1CNC(=O)c1cc(Cl)c(N)cc1OC has an Inhibition of 97%. Work on CCn1cc2c3c(cc(C(=O)N[C@@H](Cc4ccccc4)[C@H](O)CNC4CCOCC4)cc31)N(C)S(=O)(=O)CC2 yielded an Inhibition of 98%. Work on COc1ccc2nccc([C@@H](O)CN3CCC(NS(=O)(=O)c4cc(Br)c(Br)s4)CC3)c2c1 yielded an Inhibition of 92%. In the case of Cc1cccc2nc(-c3ccc(-c4cccc(CNCCCNS(C)(=O)=O)c4)s3)[nH]c12.O=C(O)C(F)(F)F, the Inhibition is reported as 99%. Clc1ccc2c(NCc3ccccn3)ccnc2c1 gave an Inhibition of 99%. Work on Cc1noc(C)c1-c1cccc(C(=O)NC2CCN(CCNC(=O)C(c3ccccc3)c3ccccc3)CC2)c1.O=C(O)C(F)(F)F yielded an Inhibition of 85%. CC(=O)Nc1cccc(C(=O)Nc2cccc(-c3ccc(-c4nc5cccc(C)c5[nH]4)cc3)c2)c1 was tested, and the Inhibition was 95%. CCOC(=O)c1c(C)noc1Nc1cccc(C)c1C gave an Inhibition of 98%. Work on CC[C@H](C)CNC(=O)c1cncc(-c2cccc(CN3CCC(N4CCCC4)CC3)c2)c1.O=C(O)C(F)(F)F yielded an Inhibition of 97%. Molecule CCN(CC)CCNc1nc(C=Cc2ccc(Cl)cc2)nc2cc3ccccc3cc12 has an Inhibition of 100%. In the case of CC(Cc1ccc(NS(=O)(=O)c2ccc(CC(C)NCCc3cccc(Cl)c3)cc2)cc1)NCCc1cccc(Cl)c1 (stereo not given), the Inhibition is reported as 100%. Work on CCCCCNc1nc2nc(N)nc(N)c2nc1-c1ccccc1.Cl yielded an Inhibition of 91%. Molecule CC(C)(C)C/C=C\c1ccc(C(=O)NCC2CC2)cc1 has an Inhibition of 94%. CCN(CCCN1CCCCC1)c1cc(C)nc(Nc2ccc(C)c(F)c2)n1.O=C(O)C(F)(F)F was tested, and the Inhibition was 100%. Work on Br.c1cc(C2=NC3CCCCC3N2)ccc1OCCCCCOc1ccc(C2=NC3CCCCC3N2)cc1 (stereo not given) yielded an Inhibition of 100%. COc1cc2c(cc1S(=O)(=O)c1ccc(OCc3ccc(Cl)cc3)cc1)CCN(Cc1ccc(NC(C)=O)s1)CC2 showed an Inhibition of 89%. Work on Cc1[nH]cc(Br)c(=O)c1-c1ccc(Oc2ccccc2)cc1 yielded an Inhibition of 97%. With O=c1cc(NCCC(CNCc2ccc(Br)o2)NCc2cc(Br)cc(Br)c2)[nH]c2ccccc12 (stereo not given) the Inhibition was 98%. For COc1ccc2c(-c3ccccc3)noc2c1, the Inhibition was 98%. Work on Cc1cc(N[C@@H](Cc2ccccc2)C(=O)NCc2cccc(F)c2)nc(NCC2CCCCC2)n1.O=C(O)C(F)(F)F yielded an Inhibition of 100%. CCN(CCCN1CCCCC1)c1cc(C)nc(Nc2cc(Cl)cc(Cl)c2)n1.O=C(O)C(F)(F)F showed an Inhibition of 100%. Work on CC(=O)c1c(Cc2cccc(C(F)(F)F)c2)c[nH]c1C yielded an Inhibition of 94%. COc1cc2nc(NCCc3cccc(Cl)c3)nc(NCc3ccccc3)c2cc1OC gave an Inhibition of 100%. With CCCC(C)Nc1nc(C)cc(N[C@@H](CC(C)C)C(=O)NCCc2ccccc2)n1.O=C(O)C(F)(F)F (stereo not given in full) the Inhibition was 96%. CN(C)C(=O)c1cc(CNCc2ccccc2)ccc1-c1cccc(CNCc2ccc(-c3ccccc3)cc2)c1.O=C(O)C(F)(F)F gave an Inhibition of 90%. Work on COc1cc(NC(=O)/C=C/c2ccccc2OC(F)(F)F)cc(OCCN2CCN(CCN3CCOCC3)CC2)c1.O=C(O)C(=O)O yielded an Inhibition of 98%. For CCC(C)NC(=O)Nc1ccc(-c2cccc(-c3nc4cccc(C)c4[nH]3)c2)cc1 (stereo not given), the Inhibition was 100%. In the case of Nc1nc(Nc2cccc(Cl)c2)ncc1C(=O)NCc1ccncc1, the Inhibition is reported as 98%. With CCCC(CNCc1ccccc1)CNc1cc(=O)c2ccccc2[nH]1 (stereo not given) the Inhibition was 86%. In the case of O=C(/C=C/c1ccc2ccccc2c1)NCC1(c2ccc(-c3ccccc3)cc2)CCOCC1, the Inhibition is reported as 95%. Nc1ncc(OC2CCCCC2)c(N)n1 gave an Inhibition of 94%.

The molecules below were run on Plasmodium falciparum (assay: GSK_TCMDC: Inhibition of Plasmodium falciparum Dd2 in whole red blood cells, using parasite LDH activity as an index of growth. Test compounds present at 2uM).
Format: functional
CC(C)C[C@H](NC(=O)c1ccc(OCCN2CCOCC2)cc1)C(=O)N[C@H](/C=N/N(C)C(=O)c1ccccc1)CCc1ccccc1 gave an Inhibition of 72%. Work on O=C(C=Cc1ccc(Cl)c(Cl)c1)NC1CCN(CCc2ccccc2)CC1.O=C(O)C(F)(F)F yielded an Inhibition of 13%. Work on O=C(O)C[C@H](NC(=O)CCCNC(=O)c1cccc(-c2ccc(Cl)c(Cl)c2)c1)C(=O)O yielded an Inhibition of 0%. Work on COc1ccccc1-c1ccc2nnc(SCC(=O)Nc3ccc4c(c3)OCCO4)n2n1 yielded an Inhibition of 5%. COc1ccc(NC(=O)[C@H](CC(C)C)Nc2cc(C)nc(NCc3cccc(C)c3)n2)cc1.O=C(O)C(F)(F)F showed an Inhibition of 90%. Molecule CC(C)CNCc1ccc(-c2ccc(CN(C(=O)NCCc3ccccc3)C3CCN(Cc4ccccc4)CC3)cc2)cc1.O=C(O)C(F)(F)F has an Inhibition of 62%. Cl.c1ccc(Cn2nnnc2-c2cccc(Nc3ccnc4cc(-c5nccs5)ccc34)c2)cc1 gave an Inhibition of 46%. O=C(O)C(F)(F)F.c1cc(CN2CCCCC2)cc(-c2csc(-c3nc4ccccc4[nH]3)c2)c1 gave an Inhibition of 16%. NC(=O)c1cccc(CNC(=O)NC[C@H]2CN(Cc3ccc(Cl)c(Cl)c3)CCO2)c1 was tested, and the Inhibition was 65%. Work on CCN(CC)c1ccccc1CNC(=O)c1cc(Cl)c(N)cc1OC yielded an Inhibition of 94%. In the case of CCn1cc2c3c(cc(C(=O)N[C@@H](Cc4ccccc4)[C@H](O)CNC4CCOCC4)cc31)N(C)S(=O)(=O)CC2, the Inhibition is reported as 98%. Molecule COc1ccc2nccc([C@@H](O)CN3CCC(NS(=O)(=O)c4cc(Br)c(Br)s4)CC3)c2c1 has an Inhibition of 36%. Cc1cccc2nc(-c3ccc(-c4cccc(CNCCCNS(C)(=O)=O)c4)s3)[nH]c12.O=C(O)C(F)(F)F gave an Inhibition of 19%. Clc1ccc2c(NCc3ccccn3)ccnc2c1 showed an Inhibition of 99%. With Cc1noc(C)c1-c1cccc(C(=O)NC2CCN(CCNC(=O)C(c3ccccc3)c3ccccc3)CC2)c1.O=C(O)C(F)(F)F the Inhibition was 74%. With CC(=O)Nc1cccc(C(=O)Nc2cccc(-c3ccc(-c4nc5cccc(C)c5[nH]4)cc3)c2)c1 the Inhibition was 12%. CCOC(=O)c1c(C)noc1Nc1cccc(C)c1C showed an Inhibition of 0%. With CC[C@H](C)CNC(=O)c1cncc(-c2cccc(CN3CCC(N4CCCC4)CC3)c2)c1.O=C(O)C(F)(F)F the Inhibition was 5%. Molecule CCN(CC)CCNc1nc(C=Cc2ccc(Cl)cc2)nc2cc3ccccc3cc12 has an Inhibition of 99%. CC(Cc1ccc(NS(=O)(=O)c2ccc(CC(C)NCCc3cccc(Cl)c3)cc2)cc1)NCCc1cccc(Cl)c1 (stereo not given) was tested, and the Inhibition was 38%. Molecule CCCCCNc1nc2nc(N)nc(N)c2nc1-c1ccccc1.Cl has an Inhibition of 0%. Work on CC(C)(C)C/C=C\c1ccc(C(=O)NCC2CC2)cc1 yielded an Inhibition of 88%. For CCN(CCCN1CCCCC1)c1cc(C)nc(Nc2ccc(C)c(F)c2)n1.O=C(O)C(F)(F)F, the Inhibition was 92%. Work on Br.c1cc(C2=NC3CCCCC3N2)ccc1OCCCCCOc1ccc(C2=NC3CCCCC3N2)cc1 (stereo not given) yielded an Inhibition of 23%. For COc1cc2c(cc1S(=O)(=O)c1ccc(OCc3ccc(Cl)cc3)cc1)CCN(Cc1ccc(NC(C)=O)s1)CC2, the Inhibition was 0%. Cc1[nH]cc(Br)c(=O)c1-c1ccc(Oc2ccccc2)cc1 was tested, and the Inhibition was 96%. O=c1cc(NCCC(CNCc2ccc(Br)o2)NCc2cc(Br)cc(Br)c2)[nH]c2ccccc12 (stereo not given) gave an Inhibition of 90%. For COc1ccc2c(-c3ccccc3)noc2c1, the Inhibition was 34%. Cc1cc(N[C@@H](Cc2ccccc2)C(=O)NCc2cccc(F)c2)nc(NCC2CCCCC2)n1.O=C(O)C(F)(F)F showed an Inhibition of 42%. For CCN(CCCN1CCCCC1)c1cc(C)nc(Nc2cc(Cl)cc(Cl)c2)n1.O=C(O)C(F)(F)F, the Inhibition was 99%. For CC(=O)c1c(Cc2cccc(C(F)(F)F)c2)c[nH]c1C, the Inhibition was 92%. COc1cc2nc(NCCc3cccc(Cl)c3)nc(NCc3ccccc3)c2cc1OC showed an Inhibition of 100%. CCCC(C)Nc1nc(C)cc(N[C@@H](CC(C)C)C(=O)NCCc2ccccc2)n1.O=C(O)C(F)(F)F (stereo not given in full) showed an Inhibition of 51%. Work on CN(C)C(=O)c1cc(CNCc2ccccc2)ccc1-c1cccc(CNCc2ccc(-c3ccccc3)cc2)c1.O=C(O)C(F)(F)F yielded an Inhibition of 12%. Work on COc1cc(NC(=O)/C=C/c2ccccc2OC(F)(F)F)cc(OCCN2CCN(CCN3CCOCC3)CC2)c1.O=C(O)C(=O)O yielded an Inhibition of 25%. CCC(C)NC(=O)Nc1ccc(-c2cccc(-c3nc4cccc(C)c4[nH]3)c2)cc1 (stereo not given) showed an Inhibition of 83%. With Nc1nc(Nc2cccc(Cl)c2)ncc1C(=O)NCc1ccncc1 the Inhibition was 29%. CCCC(CNCc1ccccc1)CNc1cc(=O)c2ccccc2[nH]1 (stereo not given) was tested, and the Inhibition was 21%. Molecule O=C(/C=C/c1ccc2ccccc2c1)NCC1(c2ccc(-c3ccccc3)cc2)CCOCC1 has an Inhibition of 34%. In the case of Nc1ncc(OC2CCCCC2)c(N)n1, the Inhibition is reported as 0%.
